Many of the other results were omitted from the sample, so hits are more common in it than they were.
PL biosyn Enam: blocks phospholipid synthesis in CHO cells, Enamine compounds; calls only at 10 µM; AID 1347385; hit rate 0.4% among 20,000; ZR-82 CHO cells, pyrene fatty acid UV survival, CellTiter Blue; peroxisome-deficient CHO-K1 mutant line; plus DGAT-1, DGAT-2 and ACAT inhibitors;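 active means cell survival signal 2 SD away from solvent-only control wells, confirmed on one or two retests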;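 further: 3 h compound exposure then viability read about one day after UV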
Starred values were filed as active, the others as inactive; i = inactive; + = active, no number.

SMILES	PL biosyn Enam
CN=c1scc(-c2ccccc2F)n1/N=C/c1ccccc1F	+
CCCCCCCOC(=O)C1=C(N)OC2=C(C(=O)CCC2)C1c1ccco1 (stereo not given)	i
CC1=C(c2ccc(C)cc2)Nc2nnnn2C1c1ccc(N2CCCC2)c([N+](=O)[O-])c1 (stereo not given)	i
CC1C/C(=N\NC(=O)C(N)=O)CC(C)(C)C1 (stereo not given)	i
Fc1ccc(NC(=S)Nc2ccc(Cl)c(Cl)c2)cc1Cl	i
C(=N\n1c(-c2ccco2)csc1=NCCc1ccccc1)/c1ccco1	i
Cc1ccc(NP(=O)(Nc2ccc(C)cc2)C(F)(F)C(F)(F)C(F)(F)F)cc1	i
c1ccc(NNC2=Nc3cccc4cccc2c34)cc1	+
CN1/C(=C\P(=Nc2ccc([N+](=O)[O-])cc2)(c2ccccc2)c2ccccc2)C(C)(C)c2ccccc21	i
Cc1nc(N)sc1N=Nc1ccc(F)cc1	+
Cc1ccc(-c2nnc(N/N=C/c3c(-c4ccccc4)nc4ccccn34)c3ccccc23)cc1C	+
S=c1[nH]ccn1-c1ccc(Br)cc1	i
Cc1sc2ncn(CC(=O)c3cc(C)n(CC(F)(F)F)c3C)c(=O)c2c1C	i
Fc1ccc(NC(=S)NNc2ccnc3cc(Cl)ccc23)cc1	i
Cc1cc2c(cc1C)N(Cc1ccc(C(C)(C)C)cc1)C1=NCCCN12	i
Cc1c(C2Sc3ccccc3NC2=O)c2ccccn2c1C1Sc2ccccc2NC1=O (stereo not given)	+
O=C(N/N=C1/C(=O)c2cccc3cccc1c23)c1cc(-c2ccncc2)nc2ccccc12	i
Oc1c(Br)cc(/C=C/c2nc3ccccc3s2)cc1Br	i
CN(C)S(=O)(=O)c1ccc(Cl)c(N=Nc2sc(N)nc2-c2cc(F)ccc2F)c1	i
Cc1cc(C)nc(NNc2ncnc(N)c2[N+](=O)[O-])n1	i
C=CCc1cc(CN2CCN(Cc3ccc4c(c3)OCO4)CC2)c(O)c(OC)c1	i
Nc1nc(=O)c2cccnc2s1	i
Cc1cc(N2C(=O)C3CCC(C)CC3C2=O)no1 (stereo not given)	i
CCC1CCCCN1Cn1nc(-c2ccc3c(c2)OCO3)oc1=S (stereo not given)	i
Cc1ccc(C2=NN3C(C2)c2ccccc2OC3c2ccc(-c3ccccc3)cc2)cc1 (stereo not given)	i
SMILES	PL biosyn Enam
Cc1[nH]c2ccccc2c1C(c1c(C)[nH]c2ccccc12)C(C)C	i
CCN(CC)S(=O)(=O)c1ccc(N/N=C2\CCSc3ccc(F)cc32)nc1	i
CC1(C)CC2=NN(c3ccccc3)P(=Nc3ccc([N+](=O)[O-])cc3)(N3CCOCC3)C2=C(N2CCOCC2)C1 (stereo not given)	i
C=CCn1c(SCc2cc(=O)n3cc(Br)ccc3n2)nc2ccccc2c1=O	i
C(=N\N1CCN(C(c2ccccc2)c2ccccc2)CC1)/c1c(-c2ccccc2)nc2ccccn12	i
O=c1nc2n(c3sc4c(c13)CCCC4)CC(O)=C2c1nc2ccccc2[nH]1	i
C=CCNC(=S)Nc1ccc(F)c(Cl)c1	i
Nc1ncc(Cc2ccc(F)cc2)s1	i
C=CC[n+]1cccnc1N	i
O=S1(=O)CCC(NC(=S)Nc2ccc(OC(F)F)cc2)C1 (stereo not given)	i
C/C(=N\Nc1ncnc2sc(C)c(C)c12)c1ccc(Cl)s1	+
Cc1cc(-n2c(C)cc(C(=O)COC(=O)/C=C/c3ccc(Br)o3)c2C)no1	i
O=C1NC2(Oc3ccc(Br)cc3C3CC(c4ccccc4)=NN32)/C(=C/c2ccccc2)S1 (stereo not given)	+
O=C(N=C1N=C2C=CC=CN2Cc2ccccc21)c1cc(F)c(F)c(F)c1F	i
